According to PMC7862700, “An all-to-all approach to the identification of sequence-specific readers for epigenetic DNA modifications on cytosine”:

Tests used:
Test in all cases: DAPPL (digital affinity profiling via proximity ligation, sequencing); 10 mM Tris-HCl pH 7.5, 50 mM NaCl, 1 mM DTT, 4% glycerol, room temperature, 30 min; GST-TFs on glutathione beads, 16-mer random dsDNA library, 0.1% formaldehyde crosslink after washing; high values mean tight binding
FEV = biological target: T1, FEV (Homo sapiens, UniProt Q99581 1-238); conditions: protein: recombinant; tags: N-terminal GST; dsDNA, one strand shown
T1 sequence: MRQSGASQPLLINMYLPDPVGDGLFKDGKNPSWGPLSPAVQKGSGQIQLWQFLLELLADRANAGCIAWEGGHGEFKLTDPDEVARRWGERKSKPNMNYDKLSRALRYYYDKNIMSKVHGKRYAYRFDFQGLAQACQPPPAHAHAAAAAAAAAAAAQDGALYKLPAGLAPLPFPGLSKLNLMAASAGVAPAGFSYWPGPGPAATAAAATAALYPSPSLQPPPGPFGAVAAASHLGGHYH
Procedure, shortened: (§1)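 The binding signal reported is, for every hexamer, its read frequency for a factor over its read frequency for the tag-only sample. Reads came from pools of yeast-expressed, GST-fused human transcription factors on glutathione beads, barcoded with DNA and mixed with that sample, which were incubated with 200 nmole of a random double-stranded 16-mer DNA library in Tris/NaCl/DTT/glycerol buffer at room temperature for 30 min. After washing, the pools were crosslinked with 0.1% formaldehyde, proximity-ligated with BsaI/T4 ligase for 1 h at 37 °C, PCR-amplified and sequenced on an Illumina NextSeq500.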

ETV5 = ETV5 (Homo sapiens, UniProt P41161 1-510); conditions: protein: recombinant; tags: N-terminal GST; dsDNA, one strand shown
ETV5, sequence (P41161 whole entry): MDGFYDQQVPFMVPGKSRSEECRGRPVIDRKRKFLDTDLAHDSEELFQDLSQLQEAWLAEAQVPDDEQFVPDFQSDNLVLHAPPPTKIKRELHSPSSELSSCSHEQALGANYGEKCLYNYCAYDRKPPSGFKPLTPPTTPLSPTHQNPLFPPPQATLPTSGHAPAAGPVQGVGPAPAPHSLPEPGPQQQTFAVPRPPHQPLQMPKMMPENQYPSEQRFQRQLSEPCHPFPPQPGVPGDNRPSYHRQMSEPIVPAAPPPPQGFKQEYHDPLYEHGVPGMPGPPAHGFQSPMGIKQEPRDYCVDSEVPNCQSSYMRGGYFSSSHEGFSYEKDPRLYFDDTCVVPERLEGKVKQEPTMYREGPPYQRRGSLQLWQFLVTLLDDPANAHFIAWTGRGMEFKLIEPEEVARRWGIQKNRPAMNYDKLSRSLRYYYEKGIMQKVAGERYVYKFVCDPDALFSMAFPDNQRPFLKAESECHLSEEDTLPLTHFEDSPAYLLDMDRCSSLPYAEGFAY
Procedure, shortened: as §1

HSF1 = HSF1 (Homo sapiens, UniProt Q00613 1-529); conditions: protein: recombinant; tags: N-terminal GST; chain copies: 3; dsDNA, one strand shown
HSF1, sequence (Q00613 whole entry): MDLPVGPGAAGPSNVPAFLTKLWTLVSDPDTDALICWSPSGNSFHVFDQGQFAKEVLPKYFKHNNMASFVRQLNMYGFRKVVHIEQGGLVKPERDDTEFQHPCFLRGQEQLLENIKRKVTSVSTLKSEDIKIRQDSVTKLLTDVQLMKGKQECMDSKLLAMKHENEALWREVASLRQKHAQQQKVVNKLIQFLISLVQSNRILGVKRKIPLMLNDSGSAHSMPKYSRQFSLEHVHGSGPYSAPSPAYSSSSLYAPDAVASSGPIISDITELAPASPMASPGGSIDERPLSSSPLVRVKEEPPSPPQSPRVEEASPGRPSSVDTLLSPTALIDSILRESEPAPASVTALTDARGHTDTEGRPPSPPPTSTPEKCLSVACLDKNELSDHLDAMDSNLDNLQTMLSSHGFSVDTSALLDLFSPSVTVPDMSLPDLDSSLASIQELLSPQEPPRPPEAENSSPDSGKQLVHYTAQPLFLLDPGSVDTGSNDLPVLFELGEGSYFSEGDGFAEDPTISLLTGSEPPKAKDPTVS
Procedure, shortened: as §1

SPIC = biological target: T2, SPIC (Homo sapiens, UniProt Q8N5J4 1-248); conditions: protein: recombinant; tags: N-terminal GST; dsDNA, one strand shown
T2 sequence: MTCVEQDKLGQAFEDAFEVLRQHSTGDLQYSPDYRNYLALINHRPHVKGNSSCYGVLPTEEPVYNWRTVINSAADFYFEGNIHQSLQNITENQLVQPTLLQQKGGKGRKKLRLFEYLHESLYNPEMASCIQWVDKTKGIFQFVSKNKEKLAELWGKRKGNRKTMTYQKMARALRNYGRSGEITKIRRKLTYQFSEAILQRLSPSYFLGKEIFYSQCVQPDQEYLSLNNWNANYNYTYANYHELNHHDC
Procedure, shortened: as §1

ELF4 = ELF4 (Homo sapiens, UniProt Q99607 1-663); conditions: protein: recombinant; tags: N-terminal GST; dsDNA, one strand shown
ELF4, sequence (Q99607 whole entry): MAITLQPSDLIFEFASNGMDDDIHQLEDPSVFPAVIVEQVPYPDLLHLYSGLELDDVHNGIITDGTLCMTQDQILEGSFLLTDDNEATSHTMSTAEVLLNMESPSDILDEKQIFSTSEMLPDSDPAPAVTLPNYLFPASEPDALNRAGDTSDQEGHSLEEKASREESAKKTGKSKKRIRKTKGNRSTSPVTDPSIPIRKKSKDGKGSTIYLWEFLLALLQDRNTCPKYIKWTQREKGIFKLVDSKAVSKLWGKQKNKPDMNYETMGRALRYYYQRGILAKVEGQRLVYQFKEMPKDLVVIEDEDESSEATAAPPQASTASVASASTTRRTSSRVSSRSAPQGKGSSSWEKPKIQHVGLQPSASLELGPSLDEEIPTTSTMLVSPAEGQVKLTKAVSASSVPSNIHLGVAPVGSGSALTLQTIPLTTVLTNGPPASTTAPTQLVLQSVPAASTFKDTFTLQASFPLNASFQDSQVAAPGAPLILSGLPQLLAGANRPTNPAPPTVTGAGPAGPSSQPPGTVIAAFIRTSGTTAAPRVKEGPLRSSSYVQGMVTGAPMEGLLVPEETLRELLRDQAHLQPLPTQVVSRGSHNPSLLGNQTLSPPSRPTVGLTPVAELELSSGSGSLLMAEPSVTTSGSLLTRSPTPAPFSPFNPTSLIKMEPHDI
Procedure, shortened: as §1

ELK4 = biological target: T3, ELK4 (Homo sapiens, UniProt P28324-2 1-405); conditions: protein: recombinant; tags: N-terminal GST; dsDNA, one strand shown
T3 sequence: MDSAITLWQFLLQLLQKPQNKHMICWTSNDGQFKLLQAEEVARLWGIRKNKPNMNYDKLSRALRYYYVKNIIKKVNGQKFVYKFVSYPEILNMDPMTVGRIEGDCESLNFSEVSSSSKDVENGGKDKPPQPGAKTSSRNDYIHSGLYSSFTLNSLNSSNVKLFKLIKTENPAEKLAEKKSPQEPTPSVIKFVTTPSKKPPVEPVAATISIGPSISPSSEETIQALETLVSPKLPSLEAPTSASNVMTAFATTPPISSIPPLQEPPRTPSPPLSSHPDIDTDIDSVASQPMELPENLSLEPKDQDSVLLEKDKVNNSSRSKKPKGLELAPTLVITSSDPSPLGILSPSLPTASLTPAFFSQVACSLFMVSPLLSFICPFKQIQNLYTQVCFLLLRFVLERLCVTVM
Procedure, shortened: as §1

ETV2 = biological target: T4, ETV2 (Homo sapiens, UniProt O00321 1-342); conditions: protein: recombinant; tags: N-terminal GST; dsDNA, one strand shown
T4 sequence: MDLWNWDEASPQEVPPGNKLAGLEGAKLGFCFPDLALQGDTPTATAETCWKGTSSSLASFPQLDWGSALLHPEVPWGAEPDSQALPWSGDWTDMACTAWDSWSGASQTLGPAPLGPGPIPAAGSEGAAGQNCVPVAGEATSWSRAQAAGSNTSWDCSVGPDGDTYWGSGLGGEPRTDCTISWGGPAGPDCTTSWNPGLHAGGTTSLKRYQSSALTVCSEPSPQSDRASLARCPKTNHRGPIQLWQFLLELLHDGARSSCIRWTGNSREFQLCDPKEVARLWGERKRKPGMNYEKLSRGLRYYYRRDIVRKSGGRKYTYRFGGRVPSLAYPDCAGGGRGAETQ
Procedure, shortened: as §1

ELF3 = biological target: T5, ELF3 (Homo sapiens, UniProt P78545 1-371); conditions: protein: recombinant; tags: N-terminal GST; dsDNA, one strand shown
T5 sequence: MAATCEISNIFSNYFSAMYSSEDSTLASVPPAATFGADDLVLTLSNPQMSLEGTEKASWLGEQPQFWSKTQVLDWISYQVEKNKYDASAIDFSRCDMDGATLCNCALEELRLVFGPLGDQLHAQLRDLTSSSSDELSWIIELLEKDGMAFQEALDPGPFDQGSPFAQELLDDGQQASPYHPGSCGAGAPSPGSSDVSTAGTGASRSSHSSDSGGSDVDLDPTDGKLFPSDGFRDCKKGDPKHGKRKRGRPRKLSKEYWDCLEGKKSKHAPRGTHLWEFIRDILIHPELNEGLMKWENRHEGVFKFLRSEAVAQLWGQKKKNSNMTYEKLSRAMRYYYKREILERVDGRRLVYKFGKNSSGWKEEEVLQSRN
Procedure, shortened: as §1

CRX = CRX (Homo sapiens, UniProt O43186 1-299); conditions: protein: recombinant; tags: N-terminal GST; dsDNA, one strand shown
CRX, sequence (O43186 whole entry): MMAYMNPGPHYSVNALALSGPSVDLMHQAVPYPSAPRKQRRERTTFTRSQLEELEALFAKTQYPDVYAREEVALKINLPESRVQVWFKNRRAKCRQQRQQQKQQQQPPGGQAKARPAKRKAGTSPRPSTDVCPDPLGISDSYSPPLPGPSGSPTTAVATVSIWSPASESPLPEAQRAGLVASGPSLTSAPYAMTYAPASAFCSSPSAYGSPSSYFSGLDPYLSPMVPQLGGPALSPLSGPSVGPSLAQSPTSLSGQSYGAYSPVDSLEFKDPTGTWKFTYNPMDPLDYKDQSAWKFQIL
Procedure, shortened: as §1

ETV1 = ETV1 (Homo sapiens, UniProt P50549 1-477); conditions: protein: recombinant; tags: N-terminal GST; dsDNA, one strand shown
ETV1, sequence (P50549 whole entry): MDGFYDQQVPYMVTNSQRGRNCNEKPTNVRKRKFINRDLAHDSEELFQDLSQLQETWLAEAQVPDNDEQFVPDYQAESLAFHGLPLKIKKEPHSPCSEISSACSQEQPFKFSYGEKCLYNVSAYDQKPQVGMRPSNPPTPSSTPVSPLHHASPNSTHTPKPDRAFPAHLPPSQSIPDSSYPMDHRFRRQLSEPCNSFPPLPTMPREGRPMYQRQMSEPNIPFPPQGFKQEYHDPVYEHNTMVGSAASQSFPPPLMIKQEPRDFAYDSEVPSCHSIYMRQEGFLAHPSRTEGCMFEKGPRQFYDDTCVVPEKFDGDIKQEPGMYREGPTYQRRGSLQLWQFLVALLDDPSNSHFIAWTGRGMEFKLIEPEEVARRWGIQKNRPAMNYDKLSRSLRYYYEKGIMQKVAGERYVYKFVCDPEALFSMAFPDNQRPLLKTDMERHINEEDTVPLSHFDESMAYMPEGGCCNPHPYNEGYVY
Procedure, shortened: as §1

ERF = biological target: T6, ERF (Homo sapiens, UniProt P50548 1-548); conditions: protein: recombinant; tags: N-terminal GST; dsDNA, one strand shown
T6 sequence: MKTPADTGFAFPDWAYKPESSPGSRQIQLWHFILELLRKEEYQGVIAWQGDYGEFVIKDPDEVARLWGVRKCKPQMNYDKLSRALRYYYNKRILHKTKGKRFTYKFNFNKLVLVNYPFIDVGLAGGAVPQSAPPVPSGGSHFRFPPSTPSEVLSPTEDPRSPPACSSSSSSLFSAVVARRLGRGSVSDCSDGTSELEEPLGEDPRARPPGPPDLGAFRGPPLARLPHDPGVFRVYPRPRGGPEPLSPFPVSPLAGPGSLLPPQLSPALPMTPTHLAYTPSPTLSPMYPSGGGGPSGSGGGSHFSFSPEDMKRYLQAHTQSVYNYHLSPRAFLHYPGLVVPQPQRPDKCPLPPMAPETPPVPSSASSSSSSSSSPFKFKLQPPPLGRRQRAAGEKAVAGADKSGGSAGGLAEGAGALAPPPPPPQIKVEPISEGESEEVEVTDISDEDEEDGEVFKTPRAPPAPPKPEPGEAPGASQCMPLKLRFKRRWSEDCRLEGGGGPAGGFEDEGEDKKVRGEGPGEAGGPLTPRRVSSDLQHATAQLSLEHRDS
Procedure, shortened: as §1

ETV3L = biological target: T7, ETV3L (Homo sapiens, UniProt Q6ZN32 1-361); conditions: protein: recombinant; tags: N-terminal GST; dsDNA, one strand shown
T7 sequence: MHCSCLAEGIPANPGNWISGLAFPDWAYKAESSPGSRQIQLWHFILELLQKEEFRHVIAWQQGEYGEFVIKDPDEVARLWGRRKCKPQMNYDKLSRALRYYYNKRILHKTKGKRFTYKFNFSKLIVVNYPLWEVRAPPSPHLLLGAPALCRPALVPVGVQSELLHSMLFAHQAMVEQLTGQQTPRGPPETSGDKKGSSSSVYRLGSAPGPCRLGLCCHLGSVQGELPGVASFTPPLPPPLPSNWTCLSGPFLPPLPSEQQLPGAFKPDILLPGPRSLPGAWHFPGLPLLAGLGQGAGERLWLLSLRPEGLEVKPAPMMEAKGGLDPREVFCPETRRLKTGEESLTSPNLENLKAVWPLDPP
Procedure, shortened: as §1

ETS2 = biological target: T8, ETS2 (Homo sapiens, UniProt P15036 1-469); conditions: protein: recombinant; tags: N-terminal GST; dsDNA, one strand shown
T8 sequence: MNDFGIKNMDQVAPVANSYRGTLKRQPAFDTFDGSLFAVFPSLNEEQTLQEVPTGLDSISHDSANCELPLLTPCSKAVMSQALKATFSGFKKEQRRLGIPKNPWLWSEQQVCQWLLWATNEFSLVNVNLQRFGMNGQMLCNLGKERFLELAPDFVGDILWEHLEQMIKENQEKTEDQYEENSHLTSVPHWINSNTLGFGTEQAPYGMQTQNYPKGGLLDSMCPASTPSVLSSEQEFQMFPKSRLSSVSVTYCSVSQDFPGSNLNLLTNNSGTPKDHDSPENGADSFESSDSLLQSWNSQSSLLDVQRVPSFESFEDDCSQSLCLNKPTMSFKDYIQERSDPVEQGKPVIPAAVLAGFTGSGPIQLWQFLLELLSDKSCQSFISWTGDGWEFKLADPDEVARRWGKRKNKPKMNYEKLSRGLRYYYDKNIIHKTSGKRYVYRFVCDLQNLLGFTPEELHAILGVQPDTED
Procedure, shortened: as §1

SPDEF = biological target: T9, SPDEF (Homo sapiens, UniProt O95238 1-335); conditions: protein: recombinant; tags: N-terminal GST; dsDNA, one strand shown
T9 sequence: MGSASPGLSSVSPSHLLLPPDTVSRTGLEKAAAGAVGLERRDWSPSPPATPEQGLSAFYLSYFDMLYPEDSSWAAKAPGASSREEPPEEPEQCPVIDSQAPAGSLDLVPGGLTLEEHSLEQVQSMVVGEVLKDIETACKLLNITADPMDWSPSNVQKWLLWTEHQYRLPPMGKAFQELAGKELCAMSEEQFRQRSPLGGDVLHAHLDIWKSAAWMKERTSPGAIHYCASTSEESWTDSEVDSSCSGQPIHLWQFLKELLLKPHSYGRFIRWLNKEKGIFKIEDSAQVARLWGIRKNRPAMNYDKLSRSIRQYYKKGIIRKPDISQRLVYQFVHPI
Procedure, shortened: as §1

ETV7 = biological target: T10, ETV7 (Homo sapiens, UniProt Q9Y603 1-341); conditions: protein: recombinant; tags: N-terminal GST; dsDNA, one strand shown
T10 sequence: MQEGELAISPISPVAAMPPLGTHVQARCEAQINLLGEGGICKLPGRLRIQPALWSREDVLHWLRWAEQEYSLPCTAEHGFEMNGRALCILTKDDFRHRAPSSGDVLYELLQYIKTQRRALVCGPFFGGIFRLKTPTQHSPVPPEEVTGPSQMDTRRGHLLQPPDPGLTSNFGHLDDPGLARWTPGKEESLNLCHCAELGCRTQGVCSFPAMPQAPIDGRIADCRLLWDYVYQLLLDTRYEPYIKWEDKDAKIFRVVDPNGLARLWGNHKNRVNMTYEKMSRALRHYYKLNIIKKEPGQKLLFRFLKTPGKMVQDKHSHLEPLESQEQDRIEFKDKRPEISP
Procedure, shortened: as §1

ELF5 = biological target: T11, ELF5 (Homo sapiens, UniProt Q9UKW6-2 1-255); conditions: protein: recombinant; tags: N-terminal GST; dsDNA, one strand shown
T11 sequence: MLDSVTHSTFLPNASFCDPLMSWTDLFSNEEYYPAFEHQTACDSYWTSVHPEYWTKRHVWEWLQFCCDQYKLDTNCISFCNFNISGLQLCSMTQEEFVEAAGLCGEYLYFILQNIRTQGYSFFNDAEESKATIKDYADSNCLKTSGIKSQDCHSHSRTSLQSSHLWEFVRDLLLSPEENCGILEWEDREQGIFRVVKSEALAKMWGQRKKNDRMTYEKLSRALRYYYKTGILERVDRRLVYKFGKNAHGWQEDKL
Procedure, shortened: as §1

ETV3 = biological target: T12, ETV3 (Homo sapiens, UniProt P41162-2 1-143); conditions: protein: recombinant; tags: N-terminal GST; dsDNA, one strand shown
T12 sequence: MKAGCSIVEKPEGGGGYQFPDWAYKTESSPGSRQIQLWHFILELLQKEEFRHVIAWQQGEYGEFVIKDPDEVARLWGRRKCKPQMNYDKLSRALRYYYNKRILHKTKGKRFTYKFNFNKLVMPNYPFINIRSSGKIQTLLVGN
Procedure, shortened: as §1

ETV6 = ETV6 (Homo sapiens, UniProt P41212 1-452); conditions: protein: recombinant; tags: N-terminal GST; dsDNA, one strand shown
ETV6, sequence (P41212 whole entry): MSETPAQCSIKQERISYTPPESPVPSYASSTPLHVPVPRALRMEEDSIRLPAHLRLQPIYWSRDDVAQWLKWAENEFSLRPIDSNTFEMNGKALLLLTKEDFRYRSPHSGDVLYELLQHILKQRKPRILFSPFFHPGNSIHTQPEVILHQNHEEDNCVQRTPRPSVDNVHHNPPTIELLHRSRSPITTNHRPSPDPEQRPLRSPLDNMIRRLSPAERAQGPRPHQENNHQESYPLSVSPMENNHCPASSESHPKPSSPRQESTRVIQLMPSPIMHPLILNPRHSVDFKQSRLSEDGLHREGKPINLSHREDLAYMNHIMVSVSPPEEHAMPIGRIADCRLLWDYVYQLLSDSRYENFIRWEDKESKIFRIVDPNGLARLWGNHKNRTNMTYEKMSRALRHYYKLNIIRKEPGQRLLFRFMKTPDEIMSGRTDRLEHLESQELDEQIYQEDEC
Procedure, shortened: as §1

TTAGCA
binding signal (FEV): 1.23 fold enrichment (6-mer frequency, TF over GST control) | binding signal (ETV5): 1.15 fold enrichment (6-mer frequency, TF over GST control) | binding signal (HSF1): 1.7 fold enrichment (6-mer frequency, TF over GST control) | binding signal (SPIC): 1.22 fold enrichment (6-mer frequency, TF over GST control) | binding signal (ELF4): 1.33 fold enrichment (6-mer frequency, TF over GST control) | binding signal (ELK4): 1.33 fold enrichment (6-mer frequency, TF over GST control) | binding signal (ETV2): 1.27 fold enrichment (6-mer frequency, TF over GST control) | binding signal (ELF3): 1.3 fold enrichment (6-mer frequency, TF over GST control) | binding signal (CRX): 2.38 fold enrichment (6-mer frequency, TF over GST control) | binding signal (ETV1): 1.32 fold enrichment (6-mer frequency, TF over GST control) | binding signal (ERF): 1.29 fold enrichment (6-mer frequency, TF over GST control) | binding signal (ETV3L): 1.26 fold enrichment (6-mer frequency, TF over GST control) | binding signal (ETS2): 1.16 fold enrichment (6-mer frequency, TF over GST control) | binding signal (SPDEF): 1.23 fold enrichment (6-mer frequency, TF over GST control) | binding signal (ETV7): 1.19 fold enrichment (6-mer frequency, TF over GST control) | binding signal (ELF5): 1.15 fold enrichment (6-mer frequency, TF over GST control) | binding signal (ETV3): 1.19 fold enrichment (6-mer frequency, TF over GST control) | binding signal (ETV6): 1.25 fold enrichment (6-mer frequency, TF over GST control)
